Assay: P. aeruginosa biofilm formation inhibitors, primary screen, strain PAO1, LB-PBS medium, absorbance 600 nm (AID 1176); also: test concentration not given here
Conditions: P. aeruginosa PAO1 growth/biofilm, A600, 12 h; higher = more signal; call rule not given here

z-score, inactive:
CCCC[C@@H]1C[C@H]1[C@@H](NC(=O)c1ccco1)c1ccc(-c2ccccc2)cc1 2.16, O=C1O[C@@H](c2ccccc2)[C@@H](c2ccccc2)N2[C@@H](c3ccccc3OCCO)[C@]3(C(=O)Nc4ccc(C#CC5=CCCCC5)cc43)[C@@H](C(=O)N3CCCCCCC3)[C@H]12 1.63, O=C1NC(=O)C2C1C=CC(C(O)c1cccs1)N2Nc1ccc(Cl)cc1Cl (stereo not given) 1.08, COC(=O)[C@]1(CCC(=O)OC(C)(C)C)N=C(c2ccc(OCCCO)cc2)O[C@@H]1c1ccccc1CN=[N+]=[N-] 1.53, COc1ccc(C(=O)Nc2ccc(CN3C(=O)[C@]4(O[C@H](CCO)[C@@H]([Si](C)(C)c5ccc(OC)cc5)[C@@H]4C)c4ccccc43)cc2)cc1 2.16, CC1(C)C2C=C(C(O)C3C=CC4C(=O)NC(=O)C4N3Nc3ccc(Cl)cc3Cl)C[C@@H]1C2 (stereo not given in full) 1.55, C=C(COC)C(=O)CC[C@@H](OC(C)=O)c1ccc(CO)o1 0.838, COC(=O)c1c(CC[C@@H](CO)NC(=O)NCCn2cc(C3(O)CCCC3)nn2)oc(C(C)=O)c1C(=O)OC 0.173, C=C(C(=O)CC[C@@H](OC(=O)c1cccnc1)c1ccccc1OCCO)C(C)C 0.613, CCOC(=O)C[C@H]1[C@H](OC(=O)c2ccc(C(=O)c3ccccc3)cc2)[C@@H](NC(=O)c2ccccc2)c2cc(OCCCO)ccc2N1C(=O)c1ccc2ccccc2n1 0.207

— PubChem BioAssay
